# Results taken from PubChem BioAssay AID1159580 (chemical genetic matrix, 2015).
# The whole screen tested about 5,500 compounds, of which about 2,000 (36%) were called active. Roughly 18% stayed inconclusive and do not appear here. The list shows a part of the results. Values without a mark were called inactive. No stated cut-off is given here; in the data, active means normalized growth mostly below about 0.91 (no sharp cut-off); inconclusive means no clear call, values can overlap the other calls; inactive means mostly above about 0.92.
# Test: chemical genetic growth profiling, strain panel (AID 1159580);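 further: tested at 20 µM; growth read once vehicle control cultures reached saturation at 30 °C; 1 = growth at the plate median or of vehicle wells; lower values mean less growth of the strain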
# Conditions: growth OD
# [1] = S. cerevisiae deletion strains, locus YAL013W, strain DEP1, active compounds read low
# [2] = S. cerevisiae deletion strains, locus YBR229C, strain ROT2, active compounds read low
# [3] = S. cerevisiae deletion strains, locus YDL101C, strain DUN1, active compounds read low
# [4] = S. cerevisiae deletion strains, locus YDL134C, strain PPH21, active compounds read low
# [5] = S. cerevisiae deletion strains, locus YDR150W, strain NUM1, active compounds read low
# [6] = S. cerevisiae deletion strains, locus YEL061C, strain CIN8, active compounds read low
# [7] = S. cerevisiae deletion strains, locus YGR078C, strain PAC10, active compounds read low
# [8] = S. cerevisiae deletion strains, locus YHR030C, strain SLT2, active compounds read low
# [9] = S. cerevisiae deletion strains, locus YHR087W, strain rtc3, active compounds read low
# [10] = S. cerevisiae deletion strains, locus YJR043C, strain POL32, active compounds read low
# [11] = S. cerevisiae deletion strains, locus YJR075W, strain HOC1, active compounds read low
# [12] = S. cerevisiae deletion strains, locus YLR039C, strain RIC1, active compounds read low
# [13] = S. cerevisiae deletion strains, locus YLR058C, strain SHM2 (second series), active compounds read low
# [14] = S. cerevisiae deletion strains, locus YLR085C, strain ARP6, active compounds read low
# [15] = S. cerevisiae deletion strains, locus YLR262C, strain YPT6, active compounds read low
# [16] = S. cerevisiae deletion strains, locus YML094W, strain GIM5, active compounds read low
# [17] = S. cerevisiae deletion strains, locus YMR219W, strain ESC1, active compounds read low
# [18] = S. cerevisiae deletion strains, locus YMR263W, strain SAP30, active compounds read low
# [19] = S. cerevisiae deletion strains, locus YNL153C, strain GIM3, active compounds read low
# [20] = S. cerevisiae deletion strains, locus YNL298W, strain CLA4 (second series), active compounds read low
# [21] = S. cerevisiae deletion strains, locus YNL322C, strain KRE1, active compounds read low
# [22] = S. cerevisiae deletion strains, locus YNR030W, strain Alg12, active compounds read low
# [23] = S. cerevisiae deletion strains, locus YPL055C, strain LGE1, active compounds read low
# [24] = S. cerevisiae deletion strains, locus YPL241C, strain CIN2, active compounds read low
# [25] = S. cerevisiae deletion strains, locus YPR135W, strain CTF4, active compounds read low
structure (smiles),measurement,setting,value
COC(=O)c1ccccc1CSc1nccc(C(F)(F)F)n1,normalized growth,[1],0.963
same,normalized growth,[2],0.938
same,normalized growth,"S. cerevisiae deletion strains, locus YCL061C, strain MRC1, active compounds read low",0.956
same,normalized growth,[3],0.978
same,normalized growth,[4],0.86 (active)
same,normalized growth,[5],0.939
same,normalized growth,[6],0.917
same,normalized growth,[7],0.927
same,normalized growth,"S. cerevisiae deletion strains, locus YGR229C, strain SMI1, active compounds read low",0.969
same,normalized growth,[8],0.671 (active)
same,normalized growth,[9],0.913
same,normalized growth,[10],0.957
same,normalized growth,[11],0.882 (active)
same,normalized growth,"S. cerevisiae deletion strains, locus YKL190W, strain CNB1, active compounds read low",0.931
same,normalized growth,[12],0.743 (active)
same,normalized growth,[13],0.959
same,normalized growth,[14],0.661 (active)
same,normalized growth,[15],0.752 (active)
same,normalized growth,[16],0.946
same,normalized growth,[17],0.969
same,normalized growth,[18],0.975
same,normalized growth,[19],0.952
same,normalized growth,[20],0.895
same,normalized growth,[21],0.962
same,normalized growth,[22],0.861 (active)
same,normalized growth,[23],0.849
same,normalized growth,[24],0.859
same,normalized growth,[25],0.657
same,normalized growth,"S. cerevisiae strains, strain wild type, active compounds read low",0.926
CCOC(=O)c1cnc2c(c(C)nn2C)c1Sc1nnc(SC)s1,normalized growth,"S. cerevisiae deletion strains, locus YAR019C, strain CDC15, active compounds read low",0.847 (active)
same,normalized growth,"S. cerevisiae deletion strains, locus YBL105C, strain PKC1, active compounds read low",0.872 (active)
same,normalized growth,"S. cerevisiae deletion strains, locus YBR135W, strain CKS1, active compounds read low",0.874 (active)
same,normalized growth,"S. cerevisiae deletion strains, locus YBR136W, strain MEC1, active compounds read low",0.867 (active)
same,normalized growth,"S. cerevisiae deletion strains, locus YBR160W, strain CDC28, active compounds read low",0.876 (active)
same,normalized growth,"S. cerevisiae deletion strains, locus YDL017W, strain CDC7, active compounds read low",0.875 (active)
same,normalized growth,"S. cerevisiae deletion strains, locus YDL028C, strain MPS1, active compounds read low",0.882 (active)
same,normalized growth,[3],0.911 (active)
same,normalized growth,"S. cerevisiae deletion strains, locus YDL108W, strain KIN28, active compounds read low",0.899
same,normalized growth,"S. cerevisiae deletion strains, locus YDL132W, strain cdc53, active compounds read low",0.841 (active)
same,normalized growth,"S. cerevisiae deletion strains, locus YDL214C, strain PRR2, active compounds read low",0.796
same,normalized growth,"S. cerevisiae deletion strains, locus YDR052C, strain DBF4, active compounds read low",0.89 (active)
same,normalized growth,"S. cerevisiae deletion strains, locus YDR054C, strain cdc34, active compounds read low",0.779 (active)
same,normalized growth,"S. cerevisiae deletion strains, locus YDR226W, strain ADK1, active compounds read low",0.871 (active)
same,normalized growth,"S. cerevisiae deletion strains, locus YDR477W, strain SNF1, active compounds read low",0.719
same,normalized growth,"S. cerevisiae deletion strains, locus YER123W, strain YCK3, active compounds read low",0.615 (active)
same,normalized growth,"S. cerevisiae deletion strains, locus YER133W, strain GLC7, active compounds read low",0.657 (active)
same,normalized growth,"S. cerevisiae deletion strains, locus YFL009W, strain cdc4, active compounds read low",0.851 (active)
same,normalized growth,"S. cerevisiae deletion strains, locus YFL029C, strain CAK1, active compounds read low",0.845 (active)
same,normalized growth,"S. cerevisiae deletion strains, locus YFR003C, strain YPI1, active compounds read low",0.887 (active)
same,normalized growth,"S. cerevisiae deletion strains, locus YFR019W, strain FAB1, active compounds read low",0.73 (active)
same,normalized growth,"S. cerevisiae deletion strains, locus YFR028C, strain CDC14, active compounds read low",0.891 (active)
same,normalized growth,"S. cerevisiae deletion strains, locus YGR040W, strain KSS1, active compounds read low",0.742
same,normalized growth,"S. cerevisiae deletion strains, locus YGR052W, strain FMP48, active compounds read low",0.847
same,normalized growth,"S. cerevisiae deletion strains, locus YGR092W, strain DBF2, active compounds read low",0.431 (active)
same,normalized growth,[8],0.565 (active)
same,normalized growth,"S. cerevisiae deletion strains, locus YHR079C, strain IRE1, active compounds read low",0.649
same,normalized growth,"S. cerevisiae deletion strains, locus YHR082C, strain KSP1, active compounds read low",0.779
same,normalized growth,"S. cerevisiae deletion strains, locus YHR205W, strain SCH9, active compounds read low",0.744
same,normalized growth,"S. cerevisiae deletion strains, locus YIL147C, strain SLN1, active compounds read low",0.857 (active)
same,normalized growth,"S. cerevisiae deletion strains, locus YJL095W, strain BCK1, active compounds read low",0.69
same,normalized growth,"S. cerevisiae deletion strains, locus YJL128C, strain PBS2, active compounds read low",0.945
same,normalized growth,"S. cerevisiae deletion strains, locus YJL157C, strain FAR1, active compounds read low",0.739
same,normalized growth,"S. cerevisiae deletion strains, locus YJR016C, strain ILV3, active compounds read low",0.859 (active)
same,normalized growth,"S. cerevisiae deletion strains, locus YJR066W, strain TOR1 (second series), active compounds read low",0.497 (active)
same,normalized growth,"S. cerevisiae deletion strains, locus YJR066W, strain TOR1, active compounds read low",0.644
same,normalized growth,"S. cerevisiae deletion strains, locus YKL048C, strain ELM1, active compounds read low",0.902
same,normalized growth,"S. cerevisiae deletion strains, locus YKL067W, strain YNK1, active compounds read low",0.821
same,normalized growth,"S. cerevisiae deletion strains, locus YKL101W, strain HSL1, active compounds read low",0.865
same,normalized growth,"S. cerevisiae deletion strains, locus YKL193C, strain SDS22, active compounds read low",0.859 (active)
same,normalized growth,"S. cerevisiae deletion strains, locus YKL203C, strain TOR2, active compounds read low",0.683 (active)
same,normalized growth,"S. cerevisiae deletion strains, locus YLR113W, strain HOG1, active compounds read low",0.505 (active)
same,normalized growth,"S. cerevisiae deletion strains, locus YLR133W, strain CKI1, active compounds read low",0.808
same,normalized growth,"S. cerevisiae deletion strains, locus YLR403W, strain SFP1, active compounds read low",0.549 (active)
same,normalized growth,"S. cerevisiae deletion strains, locus YML070W, strain DAK1, active compounds read low",0.759
same,normalized growth,"S. cerevisiae deletion strains, locus YMR001C, strain CDC5, active compounds read low",0.855 (active)
same,normalized growth,"S. cerevisiae deletion strains, locus YMR205C, strain PFK2 (second series), active compounds read low",0.859
same,normalized growth,"S. cerevisiae deletion strains, locus YMR277W, strain FCP1, active compounds read low",0.852 (active)
same,normalized growth,"S. cerevisiae deletion strains, locus YNL006W, strain LST8, active compounds read low",0.881 (active)
same,normalized growth,"S. cerevisiae deletion strains, locus YNL020C, strain ARK1, active compounds read low",0.802
same,normalized growth,"S. cerevisiae deletion strains, locus YNL161W, strain CBK1, active compounds read low",0.88 (active)
same,normalized growth,"S. cerevisiae deletion strains, locus YNL183C, strain NPR1, active compounds read low",0.715
same,normalized growth,"S. cerevisiae deletion strains, locus YNL207W, strain RIO2, active compounds read low",0.844 (active)
same,normalized growth,"S. cerevisiae deletion strains, locus YNL222W, strain SSU72, active compounds read low",0.867 (active)
same,normalized growth,"S. cerevisiae deletion strains, locus YNL307C, strain MCK1 (second series), active compounds read low",0.596 (active)
same,normalized growth,"S. cerevisiae deletion strains, locus YOL078W, strain AVO1, active compounds read low",0.859 (active)
same,normalized growth,"S. cerevisiae deletion strains, locus YOL136C, strain PFK27, active compounds read low",0.714
same,normalized growth,"S. cerevisiae deletion strains, locus YOR061W, strain CKA2, active compounds read low",0.813
same,normalized growth,"S. cerevisiae deletion strains, locus YOR119C, strain RIO1, active compounds read low",0.77
same,normalized growth,"S. cerevisiae deletion strains, locus YOR231W, strain MKK1, active compounds read low",0.701
same,normalized growth,"S. cerevisiae deletion strains, locus YOR329C, strain SCD5, active compounds read low",0.872 (active)
same,normalized growth,"S. cerevisiae deletion strains, locus YPL031C, strain PHO85, active compounds read low",0.67
same,normalized growth,"S. cerevisiae deletion strains, locus YPL153C, strain RAD53, active compounds read low",0.62 (active)
same,normalized growth,"S. cerevisiae deletion strains, locus YPL204W, strain HRR25, active compounds read low",0.667
same,normalized growth,"S. cerevisiae deletion strains, locus YPL209C, strain IPL1, active compounds read low",0.886 (active)
same,normalized growth,"S. cerevisiae deletion strains, locus YPL256C, strain CLN2, active compounds read low",0.789 (active)
same,normalized growth,"S. cerevisiae deletion strains, locus YPR025C, strain CCL1, active compounds read low",0.879 (active)
same,normalized growth,"S. cerevisiae deletion strains, locus YPR106W, strain ISR1, active compounds read low",0.934
same,normalized growth,"S. cerevisiae deletion strains, locus YPR111W, strain DBF20, active compounds read low",0.928
same,normalized growth,"S. cerevisiae deletion strains, strain NNK1, active compounds read low",0.917
same,normalized growth,"S. cerevisiae deletion strains, strain TSCII, active compounds read low",0.846 (active)
CCOC(=O)c1cnc2nc(SC)nn2c1N,normalized growth,[1],0.997
same,normalized growth,[2],1
same,normalized growth,[3],0.955
same,normalized growth,[4],0.995
same,normalized growth,[5],0.968
same,normalized growth,[6],1
same,normalized growth,[7],0.971
same,normalized growth,[8],0.855
same,normalized growth,[9],0.994
same,normalized growth,[10],0.935
same,normalized growth,[11],0.984
same,normalized growth,[12],1.03
same,normalized growth,[13],0.994
same,normalized growth,[14],0.88
same,normalized growth,[15],1.01
same,normalized growth,[16],0.942
same,normalized growth,[17],0.993
same,normalized growth,[18],0.983
same,normalized growth,"S. cerevisiae deletion strains, locus YMR307W, strain GAS1, active compounds read low",0.909
same,normalized growth,"S. cerevisiae deletion strains, locus YNL128W, strain TEP1, active compounds read low",0.988
same,normalized growth,[19],0.956
same,normalized growth,[20],0.968
same,normalized growth,[21],0.998
same,normalized growth,[22],0.982
same,normalized growth,[23],0.942
same,normalized growth,[24],0.982
same,normalized growth,[25],0.894
